Data as given in PubChem BioAssay (Tox21).
“And” between values parts separate entries of the source, which are not always exact repeats. Equal entries are not always repeated. Inconclusive results are not listed. Entries that show only a call come without a potency. Some compounds were tested as several samples or in several runs, with calls that do not always agree. The source made the active and inactive calls. Unless noted, the call rests on the fitted dose curve.

Key:
[1] = target: Aromatase (Homo sapiens) (UniProt P11511); test: qHTS assay to identify aromatase inhibitors (AID 743083; active means well fitted curve in the direction sought with a large enough effect in the repeat runs; an effect the other way counts as inactive or inconclusive; further: nearly all actives have a fitted effect of over 55% in size; further: potency means the concentration at half of the fitted maximal effect)
[2] = target: Acetylcholinesterase (Homo sapiens) (UniProt P22303); test: Acetylcholinesterase (AChE) small molecule antagonists: colormetric cell-based qHTS assay (AID 1347395); further: nearly all actives have a fitted effect of over 30% in size
Outline: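 Quantitative HTS in attached SH-SY5Y cells: 30 min compound exposure, then 90 min with acetylthiocholine and DTNB at 37 C; colour from thiocholine reports AChE activity.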

[3] = target: Acetylcholinesterase (Homo sapiens) (UniProt P22303); test: Acetylcholinesterase (AChE) small molecule antagonists: enzyme-based qHTS assay (AID 1347397); settings: Potency: AChE enzyme activity inhibition; outcome: AChE enzyme activity inhibition; further: nearly all actives have a fitted effect of over 55% in size
Outline: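 Recombinant human AChE (50 mU/mL) preincubated with compound 30 min at room temperature; acetylthiocholine plus DTNB then added, and thiocholine formation read colorimetrically after 10 min at room temperature. DMSO served as vehicle control.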

[4] = target: Acetylcholinesterase (Homo sapiens) (UniProt P22303); test: Acetylcholinesterase (AChE) small molecule antagonists: fluorescence cell-based qHTS assay (AID 1347398); settings: Potency: AChE activity; outcome: AChE activity; further: nearly all actives have a fitted effect of over 50% in size; further: potency means the concentration at half of the fitted maximal effect
Outline: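 SH-SY5Y cells (2000/well), attached overnight, incubated with compound 30 min at 37 C. Acetylthiocholine plus Thiolite Green then added for 40 min at room temperature. Thiocholine fluorescence (Ex/Em 490/520 nm) reports cellular AChE activity.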

[5] = target: Acetylcholinesterase (Homo sapiens) (UniProt P22303); test: Acetylcholinesterase (AChE) small molecule antagonists: enzyme-based qHTS assay with human liver microsomes (AID 1347399); settings: Potency: qHTS inhibition; outcome: qHTS inhibition; further: nearly all actives have a fitted effect of over 60% in size
Outline: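 Recombinant human AChE (50 mU/mL in the enzyme mix) and human liver microsomes (0.25 mg/mL final) were preincubated with compound and NADPH (0.25 mg/mL final) for 30 min at 37 C. Acetylthiocholine/DTNB was then added; thiocholine was read colorimetrically after 10 min at room temperature.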

[6] = target: Aryl hydrocarbon receptor (Homo sapiens) (UniProt P35869); test: qHTS assay to identify small molecule that activate the aryl hydrocarbon receptor (AhR) signaling pathway (AID 743085; active means well fitted curve in the direction sought with a large enough effect in the repeat runs; an effect the other way counts as inactive or inconclusive; further: nearly all actives have a fitted effect of over 15% in size; further: potency means the concentration at half of the fitted maximal effect;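 on activation: HG2L7.5c1 human HepG2 liver cells with stably integrated DRE-driven firefly reporter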)
Outline: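 Reporter assay in engineered HepG2 line HG2L7.5c1, whose plasmid carries twenty dioxin responsive elements upstream of firefly luciferase. Treatment lasted 24 h at 37C; ONE-Glo luminescence gauged induction.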

[7] = qHTS assay to identify small molecule antagonists of the retinoic acid receptor (RAR) signaling pathway (AID 1159552; active means well fitted curve in the direction sought with a large enough effect in the repeat runs; an effect the other way counts as inactive or inconclusive; further: nearly all actives have a fitted effect of over 50% in size; further: potency means the concentration at half of the fitted maximal effect)
Outline: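 Overnight-plated C3RL4 reporter cells get compound, then retinol to 1 uM final; plates sit 6 hr at 37 C, 5% CO2. A luciferase reagent is added and light output recorded after 30 min at room temperature.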

[8] = Caspase-3/7 induction in HepG2 cells by small molecules, qHTS assay (AID 1346978; active means well fitted curve in the direction sought with a large enough effect in the repeat runs; an effect the other way counts as inactive or inconclusive; further: nearly all actives have a fitted effect of over 15% in size; further: potency means the concentration at half of the fitted maximal effect)
Outline: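 Wild-type HepG2 cells, 2,000/well, settled 5 hr at 37 C and 5% CO2, then compound-treated for 17 hr; caspase-3/7 activity read by luminescent Caspase-Glo 3/7 after 30 min at room temperature.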

[9] = qHTS assay to identify small molecule agonists of H2AX (AID 1224845; active means well fitted activation curve with a large enough effect in the signal ratio in the repeat runs, not every such curve was filed as active; the % refers to the signal ratio; further: potency means the concentration at half of the fitted maximal effect)
Outline: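 Wild-type CHO-K1 cells, plated overnight, exposed 3hr at 37C to 15 concentrations (0.76% DMSO final). Lysed, then HTRF anti-pH2AX (S139) cryptate and anti-H2AX-d2 antibodies, 24 hr room temperature; 665/620 nm emission read.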

[10] = qHTS assay to identify small molecule agonists of the estrogen related receptor (ERR) signaling pathway from Tox21 library (AID 1224849); settings: ERR reporter cell line, ONE-Glo luciferase, 18 h; at 92.4 µM (top of the series) unless noted; further: nearly all actives have a fitted effect of over 15% in size
Outline: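 Screening used an NTP-provided ERR luciferase cell line. Compounds in DMSO were added 6 h after seeding and left 18 h at 37 C before a 30 min ONE-Glo step and luminescence reading.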

[11] = A CellTox Green Cytotoxicity Assay to monitor cytotoxicity in HepG2 cells - 0 hour (AID 1224882; active means well fitted curve in the direction sought with a large enough effect in the repeat runs; an effect the other way counts as inactive or inconclusive; further: nearly all actives have a fitted effect of over 35% in size)
Outline: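 Using 1536-well format, dye-containing HepG2 suspension was seeded, allowed 5 h at 37 C/5% CO2, dosed by pintool with compounds, positive and negative controls, and imaged for fluorescence across 40 h.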

[12] = qHTS assay to identify small molecule HDAC inhibitors (AID 1259364; active means well fitted curve in the direction sought with a large enough effect in the repeat runs; an effect the other way counts as inactive or inconclusive;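 further: wild-type HCT-116 cells with endogenous class I/II HDAC activity; top concentration of the series differs between compounds; nearly all actives have a fitted effect of over 45% in size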)
Outline: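 Read-out: luminescence of HDAC-Glo I/II reagent, 30 min RT, reflecting class I/II deacetylase activity in whole HCT-116 cells pre-exposed 2 h to DMSO-dissolved compounds.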

[13] = qHTS assay to identify small molecule agonists of the sonic hedgehog signaling (Shh) pathway (AID 1259368);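 further: NIH/3T3-derived 3T3Gli1-Luc cells carrying a stable Gli1-driven firefly luciferase reporter; nearly all actives have a fitted effect of over 15% in size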
Outline: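 A Gli1 transcriptional response element controlled firefly luciferase in 3T3Gli1-Luc cells. Compounds and a positive control were added 4 hr after plating, and cells were incubated a further 24 hr at 37 C before luminescence detection.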

[14] = Caspase-3/7 induction in CHO-K1 cells by small molecules, qHTS assay (AID 1346980; active means well fitted curve in the direction sought with a large enough effect in the repeat runs; an effect the other way counts as inactive or inconclusive; further: nearly all actives have a fitted effect of over 15% in size)
Outline: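 Wild-type CHO-K1 cells exposed to compounds for 17hr at 37 C, 5% CO2. Caspase-3/7 activity then measured by Caspase-Glo 3/7 luminescence after 30min at room temperature.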

[15] = qHTS assay to identify small molecule antagonists of the estrogen related receptor (ERR) signaling pathway (AID 1224819; active means well fitted curve in the direction sought with a large enough effect in the repeat runs; an effect the other way counts as inactive or inconclusive;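 further: luminescence from an ERR-driven luciferase reporter measured with One-Glo reagent; nearly all actives have a fitted effect of over 50% in size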)
Outline: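 Luminescence readout (One-Glo, 30 min, RT) of ERR cell line after 18 h compound exposure at 37 C; cells seeded 2,000/well, pre-incubated 6 h, compounds pinned from DMSO stocks.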

[16] = qHTS assay to identify small molecule agonists of the estrogen related receptor (ERR) signaling pathway (AID 1224820; active means well fitted curve in the direction sought with a large enough effect in the repeat runs; an effect the other way counts as inactive or inconclusive)
Outline: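 ERR reporter cell line (from NTP), 2,000 cells/well, incubated 6 h before compound addition, then 18 h at 37 C. Luminescence measured 30 min after One-Glo reagent at room temperature.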

[17] = tested on: estrogen-related receptor alpha (ERRalpha) with PGC-1alpha coactivator, human; test: qHTS assay to identify small molecule antagonists of the estrogen related receptor signaling pathway with the pleiotropic PPARgamma coactivator (PGC) (AID 1224821);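 further: lower luminescence signal means antagonism of PGC/ERR signalling; nearly all actives have a fitted effect of over 50% in size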
Outline: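 PGC/ERR reporter cell line, plated 6 h before compound addition, then exposed 18 h at 37 °C. Luciferase activity read by luminescence 30 min after One-Glo addition; decrease indicates antagonism.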

[18] = qHTS assay to identify small molecule antagonists of the estrogen related receptor signaling pathway with the pleiotropic PPARgamma coactivator (PGC) cell viability counter screen (AID 1224822; active means well fitted curve in the direction sought with a large enough effect in the repeat runs; an effect the other way counts as inactive or inconclusive;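 further: viability read after 17.5 h compound exposure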)
Outline: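 PGC/ERR cells were plated at 2,000 per well and allowed 6 h to settle before compound addition. Following 17.5 h at 37 C, CellTiter-Fluor reagent was added and fluorescence was read 30 min later.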

[19] = qHTS assay to identify small molecule agonists of the estrogen related receptor signaling pathway with the pleiotropic PPARgamma coactivator (PGC) (AID 1224823; active means well fitted curve in the direction sought with a large enough effect in the repeat runs; an effect the other way counts as inactive or inconclusive)
Outline: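 PGC/ERR reporter cells seeded 6 h, then exposed to compounds (23 nL in DMSO) for 18 h at 37 C. One-Glo luciferase luminescence read after 30 min at room temperature.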

Chain of Acetylcholinesterase (Homo sapiens) (P22303 whole entry, looked up): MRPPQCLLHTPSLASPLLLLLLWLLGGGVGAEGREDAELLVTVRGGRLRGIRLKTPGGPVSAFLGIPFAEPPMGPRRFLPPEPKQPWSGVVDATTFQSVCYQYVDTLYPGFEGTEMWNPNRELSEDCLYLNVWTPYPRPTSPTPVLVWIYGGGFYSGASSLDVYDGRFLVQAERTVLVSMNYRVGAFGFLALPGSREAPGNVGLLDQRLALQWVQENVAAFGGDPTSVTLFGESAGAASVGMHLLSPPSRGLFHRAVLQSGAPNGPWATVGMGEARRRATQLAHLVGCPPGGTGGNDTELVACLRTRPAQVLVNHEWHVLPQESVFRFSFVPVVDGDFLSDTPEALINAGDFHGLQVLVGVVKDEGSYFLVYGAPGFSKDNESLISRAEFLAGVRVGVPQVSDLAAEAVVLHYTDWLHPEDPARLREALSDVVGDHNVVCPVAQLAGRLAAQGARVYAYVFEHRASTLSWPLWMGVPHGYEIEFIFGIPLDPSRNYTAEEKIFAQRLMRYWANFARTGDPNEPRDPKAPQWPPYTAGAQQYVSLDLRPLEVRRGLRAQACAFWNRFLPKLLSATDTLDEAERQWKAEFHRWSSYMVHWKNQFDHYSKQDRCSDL
Chain of Aryl hydrocarbon receptor (Homo sapiens) (P35869 whole entry, looked up): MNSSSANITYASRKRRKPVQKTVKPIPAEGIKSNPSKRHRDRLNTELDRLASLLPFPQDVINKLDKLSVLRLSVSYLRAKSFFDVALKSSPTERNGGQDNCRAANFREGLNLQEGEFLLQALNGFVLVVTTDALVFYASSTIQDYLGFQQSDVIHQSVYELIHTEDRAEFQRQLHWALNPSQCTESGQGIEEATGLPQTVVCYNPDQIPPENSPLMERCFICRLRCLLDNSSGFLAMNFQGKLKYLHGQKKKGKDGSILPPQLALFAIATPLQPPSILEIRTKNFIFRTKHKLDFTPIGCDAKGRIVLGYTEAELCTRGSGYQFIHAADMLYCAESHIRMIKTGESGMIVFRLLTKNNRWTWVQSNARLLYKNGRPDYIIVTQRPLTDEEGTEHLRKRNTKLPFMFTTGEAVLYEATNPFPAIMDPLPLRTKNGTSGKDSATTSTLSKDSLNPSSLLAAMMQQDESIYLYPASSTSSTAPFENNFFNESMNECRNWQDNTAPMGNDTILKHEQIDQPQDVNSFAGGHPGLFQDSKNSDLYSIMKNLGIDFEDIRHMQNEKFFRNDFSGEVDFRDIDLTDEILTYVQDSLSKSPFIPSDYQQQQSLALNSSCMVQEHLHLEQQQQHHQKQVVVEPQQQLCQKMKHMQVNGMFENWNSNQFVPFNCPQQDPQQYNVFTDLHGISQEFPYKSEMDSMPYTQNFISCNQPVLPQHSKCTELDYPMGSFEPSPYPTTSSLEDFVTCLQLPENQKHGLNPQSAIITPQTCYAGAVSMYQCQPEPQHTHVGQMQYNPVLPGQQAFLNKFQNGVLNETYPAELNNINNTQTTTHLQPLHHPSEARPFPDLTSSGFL
Chain of Aromatase (Homo sapiens) (P11511 whole entry, looked up): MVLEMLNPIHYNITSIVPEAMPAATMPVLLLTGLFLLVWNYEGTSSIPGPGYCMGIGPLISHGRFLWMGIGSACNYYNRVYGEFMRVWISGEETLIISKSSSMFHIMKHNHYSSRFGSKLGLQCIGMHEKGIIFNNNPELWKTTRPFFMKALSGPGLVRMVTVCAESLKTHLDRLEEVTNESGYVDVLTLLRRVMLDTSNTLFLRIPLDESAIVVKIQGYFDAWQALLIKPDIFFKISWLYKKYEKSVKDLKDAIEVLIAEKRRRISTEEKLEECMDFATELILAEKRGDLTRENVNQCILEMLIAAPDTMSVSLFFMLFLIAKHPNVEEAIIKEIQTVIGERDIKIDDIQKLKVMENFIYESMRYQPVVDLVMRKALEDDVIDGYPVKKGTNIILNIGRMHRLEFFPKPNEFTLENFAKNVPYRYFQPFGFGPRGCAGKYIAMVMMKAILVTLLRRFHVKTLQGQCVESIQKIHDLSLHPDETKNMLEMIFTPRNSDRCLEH

## CC(CCl)OC(C)CCl (configuration not stated)
[1]
  Potency: inactive
[2]
  Potency: inactive
[3]
  Potency: inactive
[4]
  Potency: inactive
[5]
  Potency: inactive

## Oc1ccc(Cl)cc1Cc1cc(Cl)ccc1O
[1]
  Potency: 31.2 µM (active)
[6]
  Potency: inactive
[7]
  Potency: 26.6 µM (active)
[2]
  Potency: inactive
[3]
  Potency: inactive
[4]
  Potency: inactive
[5]
  Potency: inactive

## Oc1c(Cl)ccc(Cl)c1Cl
[1]
  Potency: inactive
[6]
  Potency: inactive
[7]
  Potency: inactive
[8]
  Potency: inactive
[2]
  Potency: inactive
[4]
  Potency: inactive
[5]
  Potency: inactive

## O=[N+]([O-])c1ccc2ncccc2c1
[7]
  Potency: inactive
[2]
  Potency: inactive
[3]
  Potency: inactive
[4]
  Potency: inactive
[5]
  Potency: inactive

## C[C@@]12C(=O)OC(=O)[C@]1(C)C1CCC2O1
[1]
  Potency: 3.59 µM (active)
[6]
  Potency: inactive
[7]
  Potency: 5.31 µM (active)
[9]
  Potency: 22 µM (active)
[8]
  Potency: 0.376 µM (active)
[2]
  Potency: inactive
[3]
  Potency: inactive
[4]
  Potency: inactive
[5]
  Potency: inactive

## Nc1cccc(C(F)(F)F)c1
[1]
  Potency: inactive
[6]
  Potency: inactive
[7]
  Potency: inactive
[2]
  Potency: inactive
[3]
  Potency: inactive
[4]
  Potency: inactive
[5]
  Potency: inactive

## Nc1ccc(Cl)cc1Cl
[7]
  Potency: inactive
[9]
  Potency: inactive
[10]
  activity change, positive = activation: -4.05% (inactive)
[8]
  Potency: inactive
[2]
  Potency: inactive
[3]
  Potency: inactive
[4]
  Potency: inactive
[5]
  Potency: inactive

## COc1ccccc1[N+](=O)[O-]
[1]
  Potency: inactive
[6]
  Potency: inactive
[7]
  Potency: inactive
[9]
  Potency: inactive
[10]
  activity change, positive = activation: 4.31% (inactive)
[8]
  Potency: inactive
[2]
  Potency: inactive
[3]
  Potency: inactive
[4]
  Potency: inactive
[5]
  Potency: inactive

## CN1CSC(=S)N(C)C1
[1]
  Potency: 4.83 µM (active) and 3.85 µM (active)
[6]
  Potency: inactive
[9]
  Potency: 4.48 µM (active)
[10]
  activity change, positive = activation: -78.8% (inactive) and -76.3% (inactive)
[11]
  Potency: inactive
[12]
  outcome: inactive
[13]
  outcome: inactive
[8]
  Potency: 7.66 µM (active)
[14]
  outcome: inactive
[2]
  Potency: inactive
[3]
  Potency: inactive
[4]
  Potency: inactive
[5]
  Potency: inactive

## O=[N+]([O-])c1cccc(Cl)c1Cl
[6]
  Potency: inactive
[7]
  Potency: inactive
[2]
  Potency: inactive
[3]
  Potency: inactive
[4]
  Potency: inactive
[5]
  Potency: inactive

## c1cc(OCC2CO2)cc(OCC2CO2)c1 (configuration not stated)
[1]
  Potency: 38.3 µM (active)
[6]
  Potency: inactive
[7]
  Potency: inactive
[2]
  Potency: inactive
[3]
  Potency: inactive
[4]
  Potency: inactive
[5]
  Potency: inactive

## Nc1ccc2c3c(cccc13)-c1ccccc1-2
[1]
  Potency: inactive
[6]
  Potency: 21.9 µM (active)
[7]
  Potency: inactive
[2]
  Potency: inactive
[3]
  Potency: inactive
[4]
  Potency: inactive
[5]
  Potency: inactive

## O=C(O)C(c1ccc(Cl)cc1)c1ccc(Cl)cc1
[1]
  Potency: inactive
[6]
  Potency: inactive
[8]
  Potency: inactive
[2]
  Potency: inactive
[3]
  Potency: inactive
[4]
  Potency: inactive
[5]
  Potency: inactive

## Nc1cccc([N+](=O)[O-])c1
[1]
  Potency: inactive
[7]
  Potency: inactive
[2]
  Potency: inactive
[3]
  Potency: inactive
[4]
  Potency: inactive
[5]
  Potency: inactive

## Fc1c(F)c(F)c(Br)c(F)c1F
[1]
  Potency: inactive
[6]
  Potency: inactive
[7]
  Potency: inactive
[8]
  Potency: inactive
[2]
  Potency: inactive
[3]
  Potency: inactive
[4]
  Potency: inactive
[5]
  Potency: inactive

## C=CC(=O)OCCCCCCCC(C)C
[1]
  Potency: inactive
[6]
  Potency: inactive
[7]
  Potency: inactive
[9]
  Potency: inactive
[2]
  Potency: inactive
[3]
  Potency: inactive
[4]
  Potency: inactive
[5]
  Potency: inactive

## Cc1cccc(C)c1[N+](=O)[O-]
[1]
  Potency: inactive
[7]
  Potency: inactive
[9]
  Potency: inactive
[8]
  Potency: inactive
[2]
  Potency: inactive
[3]
  Potency: inactive
[4]
  Potency: inactive
[5]
  Potency: inactive

## CC(C)=O
[1]
  Potency: inactive
[7]
  Potency: inactive
[2]
  Potency: inactive
[3]
  Potency: inactive
[4]
  Potency: inactive
[5]
  Potency: inactive

## COc1ccc(C(c2ccc(OC)cc2)C(Cl)(Cl)Cl)cc1
[1]
  Potency: inactive
[7]
  Potency: inactive
[15]
  Potency: inactive
[16]
  Potency: inactive
[17]
  Potency: inactive
[18]
  Potency: inactive
[19]
  Potency: inactive
[10]
  activity change, positive = activation: -35.3% (inactive)
[11]
  Potency: inactive
[13]
  outcome: inactive
[8]
  Potency: inactive
[14]
  outcome: inactive
[2]
  Potency: inactive
[4]
  Potency: inactive
[5]
  Potency: inactive

## Brc1c2ccccc2cc2ccccc12
[1]
  Potency: inactive
[6]
  Potency: inactive
[7]
  Potency: inactive
[8]
  Potency: inactive
[2]
  Potency: inactive
[3]
  Potency: inactive
[4]
  Potency: inactive
[5]
  Potency: inactive

## Cc1cccc([N+](=O)[O-])c1C
[1]
  Potency: inactive
[6]
  Potency: inactive
[7]
  Potency: inactive
[9]
  Potency: inactive
[8]
  Potency: inactive
[2]
  Potency: inactive
[3]
  Potency: inactive
[4]
  Potency: inactive
[5]
  Potency: inactive

## CCc1cccc(C)c1N
[1]
  Potency: inactive
[6]
  Potency: inactive
[7]
  Potency: inactive
[9]
  Potency: inactive
[10]
  activity change, positive = activation: 10.2% (inactive)
[2]
  Potency: inactive
[3]
  Potency: inactive
[4]
  Potency: 34.5 µM (active) and inactive
[5]
  Potency: inactive

## CC(C)(C)OCC1CO1 (configuration not stated)
[1]
  Potency: inactive
[7]
  Potency: inactive
[2]
  Potency: inactive
[3]
  Potency: inactive
[4]
  Potency: inactive
[5]
  Potency: inactive

## Clc1ccccc1-c1ccccc1Cl
[1]
  Potency: 78.1 µM (active)
[6]
  Potency: inactive
[7]
  Potency: inactive
[11]
  Potency: inactive
[12]
  outcome: inactive
[13]
  outcome: inactive
[8]
  Potency: inactive
[14]
  outcome: inactive
[2]
  Potency: inactive
[3]
  Potency: inactive
[4]
  Potency: inactive
[5]
  Potency: inactive

## Nc1ccccc1[N+](=O)[O-]
[1]
  Potency: inactive
[7]
  Potency: inactive
[8]
  Potency: inactive
[2]
  Potency: inactive
[3]
  Potency: inactive
[4]
  Potency: inactive
[5]
  Potency: inactive

## Brc1ccccc1-c1ccccc1
[7]
  Potency: inactive
[10]
  activity change, positive = activation: -1.58% (inactive)
[8]
  Potency: inactive
[2]
  Potency: inactive
[3]
  Potency: inactive
[4]
  Potency: inactive
[5]
  Potency: inactive
